Test results taken from PubChem BioAssay (Tox21).
Inconclusive results are not listed. Where a call stands in place of a potency, no number is given. Calls of active or inactive are those of the source. Calls come from the whole dose curve.

Target: Muscarinic acetylcholine receptor M1 (Homo sapiens) (UniProt P11229)
Assay: Cholinergic receptor muscarinic 1 (CHRM1) small molecule antagonists, cell-based qHTS assay (AID 1963588); note: nearly all actives have a fitted effect of over 40% in size
Conditions: CHRM1-CHO antagonist mode, calcium flux fluorescence; series mostly up to 61.5 µM
Method in brief: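 CHRM1-CHO calcium-flux assay, antagonist mode. Cells were seeded 18 h, dye-loaded 1 h at 37 C and given compound for 5 min at RT, then acetylcholine was added at 50nM. FDSS fluorescence was read 3 min; 15 concentrations, three runs.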

Muscarinic acetylcholine receptor M1 (Homo sapiens), sequence (P11229 whole entry, looked up): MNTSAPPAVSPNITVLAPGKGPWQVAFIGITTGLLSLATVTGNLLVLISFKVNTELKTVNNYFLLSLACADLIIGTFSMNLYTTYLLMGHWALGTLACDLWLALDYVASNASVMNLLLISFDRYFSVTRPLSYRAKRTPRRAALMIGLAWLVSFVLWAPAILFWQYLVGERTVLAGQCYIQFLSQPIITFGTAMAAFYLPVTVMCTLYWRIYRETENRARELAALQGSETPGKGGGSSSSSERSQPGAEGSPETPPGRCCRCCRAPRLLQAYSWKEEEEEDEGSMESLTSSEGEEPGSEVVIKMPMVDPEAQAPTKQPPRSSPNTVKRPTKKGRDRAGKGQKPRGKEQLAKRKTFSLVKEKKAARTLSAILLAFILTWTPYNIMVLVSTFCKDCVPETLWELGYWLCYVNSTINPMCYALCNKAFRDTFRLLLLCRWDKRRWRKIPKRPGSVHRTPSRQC

| Compound | Potency |
| --- | --- |
| CCC(C)OC(=O)c1ccc(O)cc1 (stereo not given) | inactive |
| O=c1n(CC2CO2)c(=O)n(CC2CO2)c(=O)n1CC1CO1 (stereo not given) | inactive |
| CC(=O)OCC(=O)[C@@]12N=C(C)O[C@@H]1C[C@H]1[C@@H]3CCC4=CC(=O)C=C[C@]4(C)[C@H]3[C@@H](O)C[C@@]12C | inactive |
| CCCCC(CC)COC(=O)C(C#N)=C(c1ccccc1)c1ccccc1 (stereo not given) | inactive |
| OC1CCCCC1 | inactive |
| Cc1cc(=O)[nH]c(=S)[nH]1 | inactive |
| O=c1c(O)c(-c2ccc(O)cc2)oc2cc(O)cc(O)c12 | inactive |
| COCCOCCOC | inactive |
| C=C(C)C(=O)OCCCCCC | inactive |
| C=C(C)C1CC=C(C)C(OC(C)=O)C1 (stereo not given) | inactive |
| C=C1C2CCC(C2)C1(C)C (stereo not given) | inactive |
| CC(=O)Nc1ccc(C(=O)CCl)cc1 | inactive |
| C=CC(C)(CCC=C(C)C)OC(C)=O (stereo not given) | inactive |
| C[C@]12C[C@H](O)[C@H]3[C@@H](CCC4=CC(=O)CC[C@@]43C)[C@@H]1CC[C@@H]2C(=O)CO | inactive |
| CCCCCCCC(=O)OC | inactive |
| O=C(Cl)c1c(Cl)c(Cl)c(C(=O)Cl)c(Cl)c1Cl | inactive |
| COC(=O)CCCCC(=O)OC | inactive |
| CCCN(CCC)C(=O)SCC | inactive |
| C=C(C#N)C(=O)OCC | inactive |
| C[Si]1(C)O[Si](C)(C)O[Si](C)(C)O[Si](C)(C)O1 | inactive |
| O=[Se](O)O | inactive |
| CCCCCCCCCCC(CO)CCCCCCCC (stereo not given) | inactive |
| COC(C)COC(C)COC(C)CO (stereo not given) | inactive |
| Brc1ccc(Oc2ccc(Br)cc2)cc1 | inactive |
| O=C1CCCCCCCCCCCN1 | inactive |
| O=C(c1ccc(O)cc1)c1ccc(O)cc1O | inactive |
| CCCC(O)C(CC)CO (stereo not given) | inactive |
| CC1COC(=O)O1 (stereo not given) | inactive |

Target: Muscarinic acetylcholine receptor M1 (Homo sapiens) (UniProt P11229)
Assay: Cholinergic receptor muscarinic 1 (CHRM1) small molecule agonists, cell-based qHTS assay (AID 1963589); note: nearly all actives have a fitted effect of over 35% in size
Conditions: CHRM1-CHO cells, agonist mode, calcium flux fluorescence; series mostly up to 76.8 µM
Method in brief: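 CHO cells stably expressing human CHRM1 were loaded with calcium dye for 1 h at 37 C, then compound was added in agonist mode. Intracellular calcium fluorescence was followed kinetically at 1 s intervals. Fifteen concentrations were tested in three independent runs.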

| Compound | Potency |
| --- | --- |
| CCC(C)OC(=O)c1ccc(O)cc1 (stereo not given) | inactive |
| O=c1n(CC2CO2)c(=O)n(CC2CO2)c(=O)n1CC1CO1 (stereo not given) | inactive |
| CCCCC(CC)COC(=O)C(C#N)=C(c1ccccc1)c1ccccc1 (stereo not given) | inactive |
| OC1CCCCC1 | inactive |
| O=c1c(O)c(-c2ccc(O)cc2)oc2cc(O)cc(O)c12 | inactive |
| COCCOCCOC | inactive |
| C=C(C)C(=O)OCCCCCC | inactive |
| C=C(C)C1CC=C(C)C(OC(C)=O)C1 (stereo not given) | inactive |
| C=C1C2CCC(C2)C1(C)C (stereo not given) | inactive |
| CC(=O)Nc1ccc(C(=O)CCl)cc1 | inactive |
| C=CC(C)(CCC=C(C)C)OC(C)=O (stereo not given) | inactive |
| C[C@]12C[C@H](O)[C@H]3[C@@H](CCC4=CC(=O)CC[C@@]43C)[C@@H]1CC[C@@H]2C(=O)CO | inactive |
| CCCCCCCC(=O)OC | inactive |
| O=C(Cl)c1c(Cl)c(Cl)c(C(=O)Cl)c(Cl)c1Cl | inactive |
| COC(=O)CCCCC(=O)OC | inactive |
| C=C(C#N)C(=O)OCC | inactive |
| C[Si]1(C)O[Si](C)(C)O[Si](C)(C)O[Si](C)(C)O1 | inactive |
| O=[Se](O)O | inactive |
| CCCCCCCCCCC(CO)CCCCCCCC (stereo not given) | inactive |
| COC(C)COC(C)COC(C)CO (stereo not given) | inactive |
| Brc1ccc(Oc2ccc(Br)cc2)cc1 | inactive |
| O=C1CCCCCCCCCCCN1 | inactive |
| O=C(c1ccc(O)cc1)c1ccc(O)cc1O | inactive |
| CC1COC(=O)O1 (stereo not given) | inactive |
| O=C(CC(C(=O)OC1CCCCC1)S(=O)(=O)O)OC1CCCCC1 (stereo not given) | inactive |

Tested on: not listed separately
Assay: cAMP Responsive Elements (CRE) small molecule agonists, cell-based qHTS assay (AID 1963590); note: potency is the fitted concentration of half-maximal effect
Conditions: CRE-bla HEK293T, beta-lactamase FRET ratio, 3 h; series mostly up to 92.4 µM
Method in brief: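 CRE-bla HEK 293T cells, 2,000/well in DMEM with 10% dialyzed FBS and 25 mM HEPES, pre-incubated 18 h at 37 C, then exposed to compound 3 h at 37 C. Beta-lactamase reporter read with LiveBLAzer B/G FRET substrate after 2 h at room temperature.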

| Compound | Potency |
| --- | --- |
| CCC(C)OC(=O)c1ccc(O)cc1 (stereo not given) | inactive |
| NC(=O)c1ncn([C@@H]2O[C@H](CO)[C@@H](O)[C@H]2O)n1 | inactive |
| OC1CCCCC1 | inactive |
| Cc1cc(=O)[nH]c(=S)[nH]1 | inactive |
| COCCOCCOC | inactive |
| C=C(C)C(=O)OCCCCCC | inactive |
| C=C(C)C1CC=C(C)C(OC(C)=O)C1 (stereo not given) | inactive |
| Nc1ncn([C@@H]2O[C@H](CO)[C@@H](O)[C@H]2O)c(=O)n1 | inactive |
| C=C1C2CCC(C2)C1(C)C (stereo not given) | inactive |
| C=CC(C)(CCC=C(C)C)OC(C)=O (stereo not given) | inactive |
| CCCCCCCC(=O)OC | inactive |
| O=C(Cl)c1c(Cl)c(Cl)c(C(=O)Cl)c(Cl)c1Cl | inactive |
| OC(Cn1cncn1)(Cn1cncn1)c1ccc(F)cc1F | inactive |
| COC(=O)CCCCC(=O)OC | inactive |
| C[C@]12CC[C@@H]3c4ccc(O)cc4CC[C@H]3[C@@H]1CC[C@H]2O | inactive |
| CCCN(CCC)C(=O)SCC | inactive |
| C=C(C#N)C(=O)OCC | inactive |
| C[Si]1(C)O[Si](C)(C)O[Si](C)(C)O[Si](C)(C)O1 | inactive |
| CC(=O)Nc1nnc(S(N)(=O)=O)s1 | inactive |
| CCCCCCCCCCC(CO)CCCCCCCC (stereo not given) | inactive |
| C#C[C@]1(O)CC[C@H]2[C@@H]3CCC4=Cc5oncc5C[C@]4(C)[C@H]3CC[C@@]21C | 29.8 µM (active) |
| COC(C)COC(C)COC(C)CO (stereo not given) | inactive |
| Brc1ccc(Oc2ccc(Br)cc2)cc1 | inactive |
| O=C1CCCCCCCCCCCN1 | inactive |
| CCCC(O)C(CC)CO (stereo not given) | inactive |
| CC1COC(=O)O1 (stereo not given) | inactive |
| O=C(CC(C(=O)OC1CCCCC1)S(=O)(=O)O)OC1CCCCC1 (stereo not given) | inactive |
